Laboratory results: PubChem BioAssay AID1159580 (chemical genetic matrix, 2015)
“And” between values parts separate entries of the source, which are not always exact repeats. Identical values can stand only once. About 2,000 (36%) of roughly 5,500 compounds were called active. Inconclusive results (about 18%) are left out. Cut-off read from the data, not from the text of the source: active = normalized growth mostly below about 0.91 (no sharp cut-off); inconclusive = no clear call, values can overlap the other calls; inactive = mostly above about 0.92. The list shows a part of the results.

Test: chemical genetic growth profiling, strain panel (AID 1159580);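 note: tested at 20 µM; growth read once vehicle control cultures reached saturation at 30 °C; 1 = growth at the plate median or of vehicle wells; lower values mean less growth of the strain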
Details: S. cerevisiae deletion strains, growth OD

Measured: normalized growth

CC(C)(C)NCC(O)c1ccc(O)c(CO)c1 (stereo not given)
inactive: locus YAL013W, strain DEP1, hits give low values 1 and 1.04 | locus YAL021C, strain ccr4, hits give low values 1.02 | locus YAL026C, strain drs2, hits give low values 1.02 | locus YAL030W, strain snc1, hits give low values 1.02 | locus YAL040C, strain CLN3, hits give low values 0.991 and 1.01 | locus YBL061C, strain skt5, hits give low values 1.02 | locus YBR009C, strain hhf1, hits give low values 0.998 | locus YBR021W, strain FUR4, hits give low values 1.01 | locus YBR023C, strain chs3, hits give low values 1.01 | locus YBR171W, strain sec66, hits give low values 1.02 | locus YBR229C, strain ROT2, hits give low values 1 | locus YBR231C, strain swc5, hits give low values 1.01 | locus YBR279W, strain paf1, hits give low values 1.01 | locus YCL011C, strain gbp2, hits give low values 0.998 | locus YCL016C, strain dcc1, hits give low values 1.02 | locus YCL029C, strain bik1, hits give low values 1.01 | locus YCL061C, strain MRC1 (second series), hits give low values 1 and 1.01 | locus YCL061C, strain MRC1, hits give low values 1 | locus YCL069W, strain vba3, hits give low values 1.02 | locus YCR088W, strain abp1, hits give low values 1.01 | locus YDL005C, strain med2, hits give low values 1.01 | locus YDL035C, strain GPR1, hits give low values 1.04 | locus YDL040C, strain nat1, hits give low values 1 | locus YDL074C, strain BRE1, hits give low values 1.06 | locus YDL101C, strain DUN1, hits give low values 1.01 | locus YDL134C, strain PPH21, hits give low values 1 | locus YDL185W, strain tfp1, hits give low values 1.02 | locus YDL192W, strain arf1, hits give low values 1.02 | locus YDR001C, strain nth1, hits give low values 1.01 | locus YDR069C, strain doa4, hits give low values 0.998 | locus YDR101C, strain arx1, hits give low values 0.972 | locus YDR137W, strain rgp1, hits give low values 1.01 | locus YDR150W, strain NUM1, hits give low values 1.01 | locus YDR159W, strain sac3, hits give low values 0.99 | locus YDR162C, strain NBP2, hits give low values 1.03 | locus YDR195W, strain ref2 0.99 | locus YDR297W, strain sur2, hits give low values 1.01 | locus YDR318W, strain mcm21, hits give low values 1.02 | locus YDR334W, strain swr1, hits give low values 0.995 | locus YDR335W, strain msn5, hits give low values 1.02 | locus YDR363W, strain ESC2, hits give low values 1.03 | locus YDR388W, hits give low values 1.02 | locus YDR392W, strain spt3, hits give low values 0.981 | locus YDR502C, strain sam2, hits give low values 1.02 | locus YEL003W, strain gim4, hits give low values 1.01 | locus YEL037C, strain rad23, hits give low values 1.01 | locus YEL061C, strain CIN8 (second series), hits give low values 1 | locus YEL061C, strain CIN8, hits give low values 1.01 | locus YER002W, strain NOP16, hits give low values 0.988 and 1.03 | locus YER015W, strain faa2, hits give low values 1.02 | locus YER016W, strain bim1, hits give low values 1.03 | locus YER110C, hits give low values 1.02 | locus YER111C, strain swi4, hits give low values 1.01 | locus YER155C, strain BEM2 (second series), hits give low values 0.982 | locus YER155C, strain BEM2, hits give low values 1.01 | locus YER167W, strain BCK2, hits give low values 1.02 | locus YFR010W, strain ubp6, hits give low values 1.01 | locus YGL078C, strain dbp3, hits give low values 1.03 | locus YGL086W, strain mad1, hits give low values 1.01 | locus YGL167C, strain pmr1, hits give low values 1.02 | locus YGL173C, strain kem1, hits give low values 1.01 | locus YGL227W, strain vid30, hits give low values 0.989 | locus YGL240W, strain doc1, hits give low values 1.02 | locus YGL248W, strain PDE1, hits give low values 0.998 | locus YGL253W, strain hxk2, hits give low values 1.01 | locus YGR078C, strain PAC10, hits give low values 1.02 | locus YGR135W, strain pre9, hits give low values 1.06 | locus YGR229C, strain SMI1, hits give low values 1.02 and 1.05 | locus YGR252W, strain gcn5, hits give low values 1.12 | locus YHR013C, strain ard1, hits give low values 1.01 | locus YHR027C, strain rpn1, hits give low values 1.01 | locus YHR030C, strain SLT2, hits give low values 1.01 and 1.03 | locus YHR079C, strain IRE1 (second series), hits give low values 1.01 | locus YHR079C, strain IRE1, hits give low values 1.03 | locus YHR094C, strain hxt1, hits give low values 1.02 | locus YHR129C, strain ARP1, hits give low values 1.02 | locus YHR142W, strain chs7, hits give low values 1 | locus YHR200W, strain rpn10, hits give low values 1.02 | locus YIL066C, strain RNR3, hits give low values 1.01 | locus YIL073C, strain SPO22, hits give low values 1.1 | locus YIL125W, strain kgd1, hits give low values 1.01 | locus YIR030C, strain dcg1, hits give low values 1.02 | locus YJL092W, strain hpr5, hits give low values 1.01 | locus YJL095W, strain BCK1 (second series), hits give low values 1.03 | locus YJL095W, strain BCK1, hits give low values 1.01 and 1.03 | locus YJL115W, strain asf1, hits give low values 1.04 | locus YJL129C, strain trk1, hits give low values 1 | locus YJL134W, strain LCB3, hits give low values 1.02 | locus YJL154C, strain vps35, hits give low values 1.02 | locus YJL164C, strain tpk1, hits give low values 1 | locus YJL166W, strain qcr8, hits give low values 0.999 | locus YJL168C, strain set2, hits give low values 1.01 | locus YJL187C, strain SWE1 (second series), hits give low values 0.996 | locus YJR043C, strain POL32, hits give low values 1.03 | locus YJR066W, strain TOR1, hits give low values 0.979
